# BLM inh-1: Bloom syndrome helicase (human) inhibition; P54132; recombinant BLM DNA unwinding, fluorescence dequenching; Potency, µM (doses to about 56.1 µM), most hits filed as inhibitors; hit rate 0.2% among 350,000; AID 2528; further: nearly all actives have a fitted effect of over 35% in size
# KDM4E inh: JMJD2E (human) inhibition | AID 2147 | JMJD2E catalytic domain, FDH-coupled NADH fluorescence (FDH is formaldehyde dehydrogenase) | hit rate 1.6% among 230,000 | Potency, µM (doses to about 57.1 µM), actives largely listed as inhibitors | B2RXH2; active means well fitted inhibition curve with a large enough effect, not every such curve was filed as active; inconclusive means small, poorly fitted or top-dose-only effect, or another doubt; inactive means no such curve, though single readings can be large or run the other way; further: nearly all actives have a fitted effect of over 50% in size
# APE1 inh-1: blocks human APE1 abasic DNA cleavage. P27695. recombinant APE1, TAMRA/BHQ-2 abasic DNA cleavage fluorescence. Potency, µM (titrated, usually from 65.8 µM), most hits filed as inhibitors. hit rate 0.35% among 350,000; further: nearly all actives have a fitted effect of over 55% in size
#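 Kinetic fluorescence read (525 ex/598 em nm, three reads 60 s apart) of AP-site incision; signal = third minus first read. Enzyme 0.75 nM, dual-labelled THF duplex 50 nM, compound preincubation 15 min RT.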
# RECQ1 inh-1: inhibitors of human RECQ1 DNA helicase. P46063. RECQ1 DNA unwinding, red fluorescence kinetic read. Potency, µM (doses to about 57.3 µM), hits mostly inhibitors. hit rate 0.54% among 240,000; further: nearly all actives have a fitted effect of over 30% in size
# Target sequence (P46063 whole entry, looked up): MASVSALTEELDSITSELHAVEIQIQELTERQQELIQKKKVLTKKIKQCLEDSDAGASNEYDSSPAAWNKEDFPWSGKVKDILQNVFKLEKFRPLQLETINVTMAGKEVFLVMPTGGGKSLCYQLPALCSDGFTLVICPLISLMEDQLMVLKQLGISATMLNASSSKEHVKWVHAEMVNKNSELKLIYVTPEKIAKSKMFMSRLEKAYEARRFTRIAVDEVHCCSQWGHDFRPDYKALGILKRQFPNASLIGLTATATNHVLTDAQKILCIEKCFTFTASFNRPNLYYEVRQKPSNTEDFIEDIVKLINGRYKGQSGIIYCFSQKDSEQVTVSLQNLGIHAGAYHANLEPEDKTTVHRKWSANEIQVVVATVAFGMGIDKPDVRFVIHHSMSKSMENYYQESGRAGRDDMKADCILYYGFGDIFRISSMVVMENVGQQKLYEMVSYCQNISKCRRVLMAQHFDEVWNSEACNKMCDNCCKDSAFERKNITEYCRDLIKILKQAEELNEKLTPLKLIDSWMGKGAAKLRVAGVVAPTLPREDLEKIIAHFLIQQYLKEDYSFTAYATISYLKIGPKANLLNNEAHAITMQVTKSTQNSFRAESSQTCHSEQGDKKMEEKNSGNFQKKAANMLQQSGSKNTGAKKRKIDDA
#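 RECQ1T1 50 nM; forked duplex (20 bp + 30-nt ss tails) 200 nM, ATP 2 mM final; pH 8.0, 2 mM MgCl2, 2.5 ug/ml poly(dI-dC); 15 min compound preincubation; discontinuous kinetic read over 2 h at RT.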
# L3MBTL1 inh-1: blocks human L3MBTL1. Q9Y468. AlphaScreen L3MBTL1–H3K9me1 peptide binding. Potency, µM (series often up to 57.1 µM), most hits filed as inhibitors. hit rate 0.66% among 230,000. AID 485360; further: nearly all actives have a fitted effect of over 60% in size
#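 L3MBTL1 (50 nM) pre-complexed 30 min with biotinylated H3(1-15)K9me1 peptide (75 nM), then compounds added for 30 min at room temperature; AlphaScreen streptavidin donor/nickel chelate acceptor beads (10 ug/mL final) read after 30 min dark incubation.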
# APE1 dye cs: displaces fluorescent dye from DNA, flagging APE1 artifacts | hit rate 7% among 480 | shares compounds with APE1 inh-1 | DNA fluorescent dye displacement counterscreen, fluorescence | Potency, µM (series often up to 28.5 µM), usual class: inhibitors;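 further: loss of thiazole orange fluorescence as the dye is displaced from duplex DNA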
# EndoIV counter: blocks E. coli endonuclease IV DNA cleavage; shares compounds with APE1 inh-1; E. coli Endo IV, fluorogenic AP-site DNA cleavage; Potency, µM (top dose mostly 27.1 µM), most hits filed as inhibitors; hit rate 4% among 560; AID 2565
# APE1 inh-2: APE1 (human) endonuclease inhibition, confirmation. shares compounds with APE1 inh-1. purified APE1, fluorogenic abasic-site DNA cleavage. Potency, µM (top dose mostly 57.1 µM), actives largely listed as inhibitors. hit rate 44% among 750; further: nearly all actives have a fitted effect of over 30% in size
# APE1 FP inh: compounds that displace a DNA probe from human APE1 | shares compounds with APE1 inh-1 | APE1 binding to TAMRA-labelled double-stranded DNA, fluorescence polarization displacement | Potency, µM (doses to about 28.5 µM), actives largely listed as inhibitors | hit rate 7% among 480 | AID 2573
# BLM inh-2: confirmation of inhibitors of human Bloom syndrome helicase BLM; shares compounds with BLM inh-1; BLM DNA unwinding, fluorescence quenching, biochemical; Potency, µM, most hits filed as inhibitors; hit rate 40% among 220; AID 2585;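 further: strand separation dequenches TAMRA so unwinding raises red fluorescence; series mostly up to about 69 µM; nearly all actives have a fitted effect of over 45% in size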
# RECQ1 inh-2: RECQ1 helicase inhibition confirmed, round 2 | AID 504841 | Potency, µM (series often up to 119 µM), hits mostly inhibitors | recombinant RECQ1 DNA unwinding, red fluorescence | shares compounds with RECQ1 inh-1 | hit rate 15% among 1,100; further: nearly all actives have a fitted effect of over 50% in size
# L3MBTL1 inh-2: L3MBTL1 binding inhibition validated; shares compounds with L3MBTL1 inh-1; L3MBTL1 methyl-lysine binding inhibition, biochemical qHTS; Potency, µM, actives largely listed as inhibitors; hit rate 91% among 500; AID 540279; further: nearly all actives have a fitted effect of over 70% in size
# AlphaScreen ctr2: AlphaScreen signal inhibition, L3MBTL1 hit counter-screen; shares compounds with L3MBTL1 inh-1; AlphaScreen counterscreen, signal inhibition; Potency, µM (top dose mostly 57.1 µM), hits mostly inhibitors; 500 tested, under 10 active
# Hits are given with their value; n = inactive; u = inconclusive; x = no result shown. The sample as a whole holds a higher share of hits than the screen did. Unless noted, the call rests on the fitted dose curve; in most records, active means well fitted curve in the direction sought with a large enough effect; inconclusive means small, poorly fitted or top-dose-only effect, or another doubt; inactive means no such curve, though single readings can be large; an effect the other way counts as inactive or inconclusive.
SMILES,BLM inh-1,KDM4E inh,APE1 inh-1,RECQ1 inh-1,L3MBTL1 inh-1,APE1 inh-2,BLM inh-2,L3MBTL1 inh-2,AlphaScreen ctr2,others
O=c1cc(N2CCN(c3cccc(Cl)c3)CC2)[nH]c(=O)n1C1CCCCC1,n,n,n,n,n,x,x,x,x,
Cc1ccc2nc(/C(C#N)=C/c3ccc(-c4cccc([N+](=O)[O-])c4)o3)[nH]c2c1,22µM,n,n,n,n,x,13µM,x,x,
CC(C)=CCOc1ccc(/C=C/C(=O)c2ccc(OCC=C(C)C)cc2OCC(=O)O)cc1,16µM,x,n,n,x,x,u,x,x,
COc1cc(-c2nc3ccc(N4CCN(C)CC4)cc3[nH]2)cc(OC)c1OC,20µM,u,n,n,n,x,u,x,x,
O=C1C2C3C=CC(CC3)C2C(=O)N1c1nccs1 (centres undefined),n,n,6.3µM,22µM,25µM,u,x,27,n,APE1 dye cs=n;EndoIV counter=n;APE1 FP inh=n
O=C(COC(=O)C1CC(=O)N(Cc2ccco2)C1)c1ccc(OC(=O)c2ccco2)cc1 (centres undefined),16µM,n,n,n,18µM,x,u,x,x,
S=C(Nc1ccc2nsnc2c1)NC1CCCCC1,13µM,n,n,n,n,x,n,x,x,
CN(C)S(=O)(=O)c1ccc(N2CCCC2)c(C(=O)OCC(=O)NC2(C#N)CCCCC2)c1,x,x,n,x,n,x,x,x,x,
COc1ccccc1-c1csc(NC(=O)c2cc(-c3cccs3)nc3ccccc23)n1,n,u,n,u,n,x,x,x,x,RECQ1 inh-2=n
COc1ccc(Br)cc1CNc1ccc(O)cc1,20µM,u,n,28µM,u,x,n,x,x,RECQ1 inh-2=n
Cc1cc(NC(=O)Cc2cccs2)no1,u,n,28µM,25µM,28µM,7.9µM,x,3.4,n,APE1 dye cs=u;EndoIV counter=u;APE1 FP inh=n;RECQ1 inh-2=u
O=C(Nc1ccc(Br)c(Cl)c1)C1CC1,n,n,n,n,n,x,x,x,x,
COc1ccc(N/C=C\C(=O)c2ccc3c(c2)OCO3)cc1,n,n,n,n,x,x,x,x,x,
COc1ccccc1/C=c1\sc2nc(-c3ccco3)nn2c1=O,n,n,u,u,13µM,5µM,x,12,n,APE1 dye cs=n;EndoIV counter=n;APE1 FP inh=u;RECQ1 inh-2=u
Cc1ccc(C(=O)O)cc1S(=O)(=O)N1CCSCC1,n,n,n,n,n,x,x,x,x,
C=CCn1c(SCC(=O)c2ccc(O)c(O)c2)nnc1-c1cccnc1,u,3.5µM,1.6µM,8.9µM,6.3µM,2.5µM,x,3,u,APE1 dye cs=n;EndoIV counter=n;APE1 FP inh=n;RECQ1 inh-2=3.5µM
O=C(O)c1cccc(-c2ccc(/C=c3/sc4nc5ccccc5n4c3=O)o2)c1,n,n,10µM,u,3.5µM,5µM,x,2.7,n,APE1 dye cs=6.3µM;EndoIV counter=n;APE1 FP inh=7.9µM
O=C(CSc1nc2ccc(Nc3nc(N4CCOCC4)nc(N4CCOCC4)n3)cc2s1)Nc1ccccc1Cl,n,x,n,x,x,x,x,x,x,
O=C(N/N=C/c1ccccc1O)c1ccncc1,n,x,n,x,u,x,x,x,x,
CCCCCCCOC1(c2ccccc2)OC(=O)c2ccccc21 (centres undefined),n,n,n,n,n,x,x,x,x,
Cc1ccc2[nH]c(=O)c(C(c3nnnn3C(C)(C)C)N(Cc3ccco3)CC3CCCO3)cc2c1 (centres undefined),n,u,n,n,n,x,x,x,x,
Cc1cc(C(=O)N/N=C/c2cccnc2)c2ccccc2n1,n,x,n,x,x,x,x,x,x,
CC(=O)Oc1cc2cccc(OC(C)=O)c(=O)c2c(OC(C)=O)c1OC(C)=O,u,11µM,0.45µM,3.2µM,0.35µM,6.3µM,x,1.5,n,APE1 dye cs=n;EndoIV counter=n;APE1 FP inh=n
Nc1nnnn1/N=C/c1ccco1,n,n,n,n,x,x,x,x,x,
CCOc1ccc(CCNC(=O)c2nc(-c3cccc(F)c3)n3c2CCCCC3)cc1OCC,0.16µM,x,x,x,x,x,n,x,x,
SMILES,BLM inh-1,KDM4E inh,APE1 inh-1,RECQ1 inh-1,L3MBTL1 inh-1,APE1 inh-2,BLM inh-2,L3MBTL1 inh-2,AlphaScreen ctr2,others
O=C(COC(=O)c1cc2c(s1)CCC2)Nc1ccc(F)cc1,16µM,u,16µM,22µM,14µM,10µM,u,5.3,u,APE1 dye cs=u;EndoIV counter=n;APE1 FP inh=u;RECQ1 inh-2=u
O=C(CCc1c[nH]c2ccccc12)NC(Cc1c[nH]c2ccccc12)C(=O)O (centres undefined),32µM,x,21µM,x,x,x,n,x,x,
CN(CCC#N)C(=O)COC(=O)c1c2c(nc3ccccc13)/C(=C/c1ccco1)CC2,14µM,25µM,14µM,16µM,10µM,x,u,2.1,u,RECQ1 inh-2=u
O=C(Cn1cnc2cc([N+](=O)[O-])ccc2c1=O)NC(c1ccccc1)c1ccccc1,n,n,n,u,n,x,x,x,x,RECQ1 inh-2=n
O=C(Nc1ccc2nc(-c3ccco3)c(-c3ccco3)nc2c1)NC1CC1,6.3µM,u,7.1µM,10µM,4µM,7.9µM,x,2.4,n,APE1 dye cs=u;EndoIV counter=n;APE1 FP inh=u
Cc1cc(C)c(S(=O)(=O)/N=C2\C=C(Nc3ccc(C(=O)O)cc3)C(=O)c3ccccc32)c(C)c1,u,x,n,x,x,x,x,x,x,
Cc1cccc(C)c1NC(=O)CSc1nnc(-c2ccco2)c(-c2ccco2)n1,n,u,16µM,14µM,2.8µM,3.5µM,x,2.7,n,APE1 dye cs=u;EndoIV counter=n;APE1 FP inh=n
O=C(O)c1ccc(-c2ccc(/C=C3\NC(=O)N(Cc4ccc(Cl)cc4)C3=O)o2)cc1Cl,n,u,u,u,5.6µM,16µM,x,0.75,n,
CCc1ccc(S(=O)(=O)/N=C2\C=C(Nc3ccc(O)cc3)C(=O)c3ccccc32)cc1,n,x,n,x,x,x,x,x,x,
O=c1c(-c2cc(F)cc(F)c2)nc2cnc(N3CCNCC3)nc2n1Cc1ccc(F)cc1,35µM,x,u,u,x,x,u,x,x,RECQ1 inh-2=u
O=C(NC(=S)N1CCN(c2ccc(O)cc2)CC1)c1cccs1,n,n,n,n,n,x,x,x,x,
COC(=O)CNC(=O)[C@@]1(Cc2ccccc2)C=C[C@@H](C)N1C(=O)c1ccccc1,n,n,n,n,x,x,x,x,x,
CC1=Nc2ccccc2/C1=C\c1nc(-c2ccc(F)cc2)oc1O,n,u,n,u,x,x,x,x,x,RECQ1 inh-2=u
O=C(NCc1ccco1)c1c2c(nc3ccccc13)CCC2,18µM,u,u,28µM,u,x,u,x,x,RECQ1 inh-2=u
CCN(CC(=O)Nc1c(F)cccc1F)C(=O)/C=C/c1ccc(C)o1,x,x,n,x,n,x,x,x,x,
